In publication PMC7826789 (International Journal of Molecular Sciences, 2021) one finds Kinases covered data, which are given here for 4 compounds.

For the test, the system named is PRKD1.
Take `Cc1cccc(-c2nc(Nc3ccncc3)c3ccccc3n2)n1` [GW855857]: the Kinases covered result is given as “PRKD1”.
For the compound `Cc1cccc(-c2cc(Nc3ccncc3)c3ccccc3n2)n1` [GSK223675], the Kinases covered entry was “PRKD1”.
For `COc1ccc2nc(-c3cccc(C)n3)nc(Nc3ccncc3)c2c1` [GSK204919] the value was “PRKD1”; for `C[C@@H]1CCNC(=O)c2cc3ccc(C(=O)Nc4nc5ccccc5n4CCCN(C)C)cc3n21` [BI00645435], “PRKD1”.
